# Experimental data from PubChem BioAssay (NCATS).
# Unmarked numbers belong to inactive results. Results filed as inconclusive are left out. Entries that show only a call come without a potency. Active and inactive are the calls of the source. Unless noted, calls come from the whole dose curve; as a rule, active = well fitted curve in the direction sought with a large enough effect; inconclusive = small, poorly fitted or top-dose-only effect, or another doubt; inactive = no such curve, though single readings can be large; an effect the other way counts as inactive or inconclusive.
# Assays:
# [1] = AP1 Signaling Pathway (AID 357; active = well fitted curve in either direction with a large enough effect, not every such curve was filed as active); conditions: ME-180 AP-1-bla reporter, EGF-induced, beta-lactamase ratio, 5 h; at 7.69 µM (top of the series) unless noted
# How it was run: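 AP-1-bla ME-180 cells with beta-lactamase reporter under AP-1 response element, stimulated with EC50 EGF; compounds titrated, 5 hours at 37 degrees Celsius. CCF4 read at 460/530 nm ratio; positive and negative modulators judged by AC50.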
# [2] = biological target: Cytochrome P450 1A2 (Homo sapiens) (UniProt P05177); assay: p450-cyp1a2 (AID 410; calls by dose curve; note: potency is the fitted concentration of half-maximal effect)
# Cytochrome P450 1A2 (Homo sapiens), sequence (P05177 whole entry, looked up): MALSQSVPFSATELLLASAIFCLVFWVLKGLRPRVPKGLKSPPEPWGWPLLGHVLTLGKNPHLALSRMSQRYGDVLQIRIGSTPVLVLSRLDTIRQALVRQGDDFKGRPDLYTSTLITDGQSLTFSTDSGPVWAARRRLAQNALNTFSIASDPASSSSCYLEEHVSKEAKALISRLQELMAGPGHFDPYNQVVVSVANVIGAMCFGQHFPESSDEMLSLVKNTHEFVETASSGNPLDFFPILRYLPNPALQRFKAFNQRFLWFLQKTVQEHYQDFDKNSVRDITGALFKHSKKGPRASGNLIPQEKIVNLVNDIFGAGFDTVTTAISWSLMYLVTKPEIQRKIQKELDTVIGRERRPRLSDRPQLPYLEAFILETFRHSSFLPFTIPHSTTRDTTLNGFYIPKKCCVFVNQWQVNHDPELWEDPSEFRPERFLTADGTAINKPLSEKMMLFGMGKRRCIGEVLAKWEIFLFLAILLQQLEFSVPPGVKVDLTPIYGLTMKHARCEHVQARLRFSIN
# How it was run: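 Inhibition was calculated relative to 57 uM furafylline (full inhibition). The reaction used human CYP1A2 at 20nM with Luciferin-ME at its Km, 100uM, driven by an NADPH-regenerating system for 60 min at room temperature.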
# [3] = Stat Signaling Pathway (AID 446; active = well fitted curve in either direction with a large enough effect, not every such curve was filed as active;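 note: ME-180 cervical cancer cells given 40 pM IL-6 alongside compound; SIE-controlled beta-lactamase reporter measured as 460/530 nm FRET emission ratio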)
# How it was run: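 ME-180 SIE-bla cells; overnight plating; cpd + IL-6 40 pM, 5 h, 37 C; LiveBLAzer 2.5 h RT; 460/530 nm emission ratio. Normalized to 300 pM IL-6 and 125 nM JAK inhibitor controls.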
# [4] = biological target: Glucocorticoid receptor (Homo sapiens) (UniProt P04150); assay: GR-GFP Redistribution (AID 450;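 active = compounds whose dose series gives a full or clear partial fitted curve of increased nuclear translocation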; note: potency is the fitted concentration of half-maximal effect); conditions: U2OS GR-GFP nuclear translocation, laser cytometry, 2 h
# Glucocorticoid receptor (Homo sapiens), sequence (P04150 whole entry, looked up, the tested form may be a part): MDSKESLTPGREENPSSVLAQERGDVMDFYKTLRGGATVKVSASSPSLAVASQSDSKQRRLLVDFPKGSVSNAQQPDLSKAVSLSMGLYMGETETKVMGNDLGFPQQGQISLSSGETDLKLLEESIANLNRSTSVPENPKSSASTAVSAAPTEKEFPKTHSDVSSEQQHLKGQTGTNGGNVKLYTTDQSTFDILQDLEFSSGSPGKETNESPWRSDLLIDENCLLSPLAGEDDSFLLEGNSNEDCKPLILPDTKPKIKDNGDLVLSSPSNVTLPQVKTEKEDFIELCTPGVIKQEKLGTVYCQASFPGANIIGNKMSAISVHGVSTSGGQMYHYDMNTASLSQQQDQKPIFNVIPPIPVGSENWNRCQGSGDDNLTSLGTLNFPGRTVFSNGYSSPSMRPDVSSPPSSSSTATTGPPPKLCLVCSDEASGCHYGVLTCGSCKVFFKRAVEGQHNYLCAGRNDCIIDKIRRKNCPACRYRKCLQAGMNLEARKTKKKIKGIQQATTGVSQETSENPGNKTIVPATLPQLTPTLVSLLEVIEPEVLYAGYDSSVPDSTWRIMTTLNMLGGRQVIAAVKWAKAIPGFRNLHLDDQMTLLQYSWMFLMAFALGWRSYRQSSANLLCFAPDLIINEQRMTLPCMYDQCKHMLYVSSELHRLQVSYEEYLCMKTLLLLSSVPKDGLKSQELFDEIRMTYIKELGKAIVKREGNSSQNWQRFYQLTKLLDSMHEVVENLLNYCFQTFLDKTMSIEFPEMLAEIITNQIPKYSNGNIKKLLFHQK
# [5] = biological target: Glucocorticoid receptor (Homo sapiens) (UniProt P04150); assay: GR-EFC Redistribution (AID 451; calls by dose curve; note: potency is the fitted concentration of half-maximal effect); conditions: CHO-K1 GR-EFC translocation, beta-gal luminescence, 2 h
# How it was run: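 CHO-K1 cells expressing nuclear EA and GR-ED fragments of b-gal; compounds titrated up to 46 uM final, 2 h at 37 C. GR nuclear translocation read as complemented b-gal luminescence after 1 h RT detection.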
# [6] = biological target: Mitogen-activated protein kinase 10 (Mus musculus) (UniProt Q61831); assay: JNK3 AlphaScreen Assay (AID 530; active = well fitted curve in either direction with a large enough effect, not every such curve was filed as active;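 note: kinase came from lysate of stimulated human HepG2 cells; signal reports phosphorylation of biotinylated GST-cJun 1-79 at Ser73 with 10 µM ATP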)
# How it was run: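 qHTS format: compounds tested as titrations against IL-1beta/TNF-alpha-activated HepG2 lysate JNK3 with biotin-GST-cJun substrate and 10 uM ATP at room temperature. Loss of anti-phospho-cJun AlphaScreen signal indicates inhibition.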
# [7] = biological target: 3',5'-cyclic-AMP phosphodiesterase 4B (Homo sapiens) (UniProt Q07343); assay: qHTS Assay for Inhibitors of PDE-IV (AID 607; active = well fitted activation curve with a large enough effect in the main read-out, with a control signal flat, not every such curve was filed as active)
# 3',5'-cyclic-AMP phosphodiesterase 4B (Homo sapiens), sequence (Q07343 whole entry, looked up): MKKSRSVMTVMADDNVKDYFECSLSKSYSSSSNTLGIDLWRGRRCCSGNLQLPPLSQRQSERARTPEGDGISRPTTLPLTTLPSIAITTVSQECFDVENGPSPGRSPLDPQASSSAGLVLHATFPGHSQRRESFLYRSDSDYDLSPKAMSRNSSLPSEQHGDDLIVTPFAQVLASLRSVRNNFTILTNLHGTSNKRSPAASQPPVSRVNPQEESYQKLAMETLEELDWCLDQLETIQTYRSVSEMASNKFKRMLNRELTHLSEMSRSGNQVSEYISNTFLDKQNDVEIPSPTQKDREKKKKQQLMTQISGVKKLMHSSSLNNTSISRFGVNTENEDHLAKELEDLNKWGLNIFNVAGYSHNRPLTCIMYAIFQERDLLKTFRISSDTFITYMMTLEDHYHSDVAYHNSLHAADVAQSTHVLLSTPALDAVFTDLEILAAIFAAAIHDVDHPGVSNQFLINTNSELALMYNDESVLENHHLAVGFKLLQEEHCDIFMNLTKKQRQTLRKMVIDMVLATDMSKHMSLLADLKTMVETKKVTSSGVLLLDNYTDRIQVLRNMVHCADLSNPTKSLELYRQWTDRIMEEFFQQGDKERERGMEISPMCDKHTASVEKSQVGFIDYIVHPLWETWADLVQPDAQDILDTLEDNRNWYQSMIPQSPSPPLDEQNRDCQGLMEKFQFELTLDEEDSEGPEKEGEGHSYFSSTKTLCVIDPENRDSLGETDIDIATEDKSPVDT
# How it was run: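 ACTOne HEK293 cells carry a modified cAMP-gated CNG channel and express endogenous PDE4; plated 1000 cells/well, compounds up to 22.9 uM final. Membrane-potential dye fluorescence (ex 535/em 590) was read; parental cells received 10 uM forskolin + 100 uM RO 20-1724.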
# [8] = biological target: Guanine nucleotide-binding protein G(i) subunit alpha-1 (Homo sapiens) (UniProt P63096); assay: qHTS Assay for Inhibitors of RGS12 GoLoco Motif Activity (Green Fluorophore) (AID 879);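 note: negative values mean loss of peptide binding seen as reduced polarization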
# Guanine nucleotide-binding protein G(i) subunit alpha-1 (Homo sapiens), sequence (P63096 whole entry, looked up): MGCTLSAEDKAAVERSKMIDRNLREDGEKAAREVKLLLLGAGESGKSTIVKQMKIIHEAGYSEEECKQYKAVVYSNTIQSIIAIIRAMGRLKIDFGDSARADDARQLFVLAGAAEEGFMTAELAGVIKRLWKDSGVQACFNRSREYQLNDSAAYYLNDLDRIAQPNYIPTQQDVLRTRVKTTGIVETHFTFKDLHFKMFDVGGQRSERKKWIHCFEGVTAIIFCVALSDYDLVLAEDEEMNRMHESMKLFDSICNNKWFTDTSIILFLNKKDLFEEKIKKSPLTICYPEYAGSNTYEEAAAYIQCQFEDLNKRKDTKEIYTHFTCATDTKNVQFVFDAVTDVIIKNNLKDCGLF
# How it was run: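 Fluorescence polarization assay: 50 nM Gαi1 with 10 nM FITC-labeled RGS12 GoLoco peptide in 10 mM Tris pH 7.5, 150 mM NaCl, 0.1 mM GDP, 0.05% NP40, 10 min at room temperature with compound.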
# [9] = biological target: Cytochrome P450 2C9 (Homo sapiens) (UniProt P11712); assay: qHTS Assay for Inhibitors and Substrates of Cytochrome P450 2C9 (AID 883); note: nearly all actives have a fitted effect of over 60% in size
# How it was run: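 Human CYP2C9 (10nM) with Luciferin-H at 100uM (its KM) in 25mM KPO4; compound preincubated 10 min at 37C, then NADPH regeneration for 60 min at 37C. Luciferin read by luminescence after detection reagent; normalized to 57uM sulphaphenazole as full inhibition.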
# [10] = biological target: Cytochrome P450 3A4 (Homo sapiens) (UniProt P08684); assay: qHTS Assay for Activators of Cytochrome P450 3A4 (AID 885); note: nearly all actives have a fitted effect of over 65% in size
# Cytochrome P450 3A4 (Homo sapiens), sequence (P08684 whole entry, looked up): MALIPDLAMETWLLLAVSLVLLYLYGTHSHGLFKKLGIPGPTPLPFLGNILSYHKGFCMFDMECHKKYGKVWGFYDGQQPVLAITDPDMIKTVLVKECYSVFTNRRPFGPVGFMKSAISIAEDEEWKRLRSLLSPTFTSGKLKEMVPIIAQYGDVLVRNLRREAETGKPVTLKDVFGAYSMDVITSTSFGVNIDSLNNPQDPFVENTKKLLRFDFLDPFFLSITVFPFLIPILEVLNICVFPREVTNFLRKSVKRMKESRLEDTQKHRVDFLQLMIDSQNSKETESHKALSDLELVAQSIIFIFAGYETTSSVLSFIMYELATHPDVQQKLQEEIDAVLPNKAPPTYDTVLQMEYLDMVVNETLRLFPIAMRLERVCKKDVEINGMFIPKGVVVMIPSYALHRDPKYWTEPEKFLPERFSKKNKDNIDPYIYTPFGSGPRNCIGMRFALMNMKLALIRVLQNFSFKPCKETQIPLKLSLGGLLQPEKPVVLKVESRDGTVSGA
# How it was run: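 20nM CYP3A4 + 25uM Luciferin-PPXE (=KM), 200mM KPO4; cpd 10 min RT; NADPH regen, 60 min RT; stop w/ detection buffer, 20 min; luminescence. Normalized to 57 uM ketoconazole.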
# [11] = biological target: Cytochrome P450 2D6 (Homo sapiens) (UniProt P10635); assay: qHTS Assay for Inhibitors and Substrates of Cytochrome P450 2D6 (AID 891); note: potency is the fitted concentration of half-maximal effect; nearly all actives have a fitted effect of over 60% in size
# Cytochrome P450 2D6 (Homo sapiens), sequence (P10635 whole entry, looked up): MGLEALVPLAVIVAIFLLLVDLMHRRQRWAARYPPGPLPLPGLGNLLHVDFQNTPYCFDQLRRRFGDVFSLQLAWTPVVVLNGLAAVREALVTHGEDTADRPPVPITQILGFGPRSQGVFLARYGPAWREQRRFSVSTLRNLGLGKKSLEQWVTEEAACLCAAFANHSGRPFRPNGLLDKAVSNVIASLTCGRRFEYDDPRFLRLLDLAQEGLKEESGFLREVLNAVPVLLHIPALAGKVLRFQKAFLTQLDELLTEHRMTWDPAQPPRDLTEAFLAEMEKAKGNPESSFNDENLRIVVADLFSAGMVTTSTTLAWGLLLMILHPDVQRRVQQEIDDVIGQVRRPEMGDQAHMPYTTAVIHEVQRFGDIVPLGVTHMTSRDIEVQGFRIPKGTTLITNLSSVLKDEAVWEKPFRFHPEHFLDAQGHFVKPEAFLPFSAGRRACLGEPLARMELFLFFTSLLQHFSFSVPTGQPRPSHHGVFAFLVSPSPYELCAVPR
# How it was run: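 Human CYP2D6 (5 nM) with 30 uM Luciferin-ME EGE (at Km) in 100 mM KPO4, compound preincubated 10 min, then NADPH regeneration system for 60 min at room temperature. Luciferin read by luminescence; normalized to 1.43 uM quinidine.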
# [12] = qHTS Assay for Identification of Small Molecule Agonists for Hypoxia Response Element Signaling Pathway (AID 914; active = well fitted activation curve with a large enough effect in the signal ratio, with a control signal flat, not every such curve was filed as active; the % refers to the signal ratio); conditions: ME-180 (cervical carcinoma) HRE-bla reporter, beta-lactamase ratio, CoCl2, 17 h; activation: stronger effect = higher value
# How it was run: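 Read-out: CCF4 FRET ratio of 460nm to 530nm emission (excitation 405nm) after 2.5 hours at room temperature, taken from HRE-bla ME-180 cells that had been exposed to compound and EC50 CoCl2 for 17 hours.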
# [13] = qHTS Assay for Identification of Small Molecule Agonists for Thrombopoietin (TPO) Signaling Pathway (AID 917)
# How it was run: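 Luminescence from a Glycoprotein IIb promoter–driven luciferase reporter served as read-out in murine Ba/F3 cells carrying the human TPO receptor. Cells, deprived of IL-3 overnight, received compounds with 26 pM TPO and were incubated 24 hrs at 37 C.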
# [14] = biological target: Muscarinic acetylcholine receptor M1 (Rattus norvegicus) (UniProt P08482); assay: qHTS Assay for Antagonists of Acetylcholine Muscarinic M1 Receptor: Kinetic Measurement of Intracellular Calcium Response (AID 943); note: potency is the fitted concentration of half-maximal effect; nearly all actives have a fitted effect of over 75% in size
# Muscarinic acetylcholine receptor M1 (Rattus norvegicus), sequence (P08482 whole entry, looked up): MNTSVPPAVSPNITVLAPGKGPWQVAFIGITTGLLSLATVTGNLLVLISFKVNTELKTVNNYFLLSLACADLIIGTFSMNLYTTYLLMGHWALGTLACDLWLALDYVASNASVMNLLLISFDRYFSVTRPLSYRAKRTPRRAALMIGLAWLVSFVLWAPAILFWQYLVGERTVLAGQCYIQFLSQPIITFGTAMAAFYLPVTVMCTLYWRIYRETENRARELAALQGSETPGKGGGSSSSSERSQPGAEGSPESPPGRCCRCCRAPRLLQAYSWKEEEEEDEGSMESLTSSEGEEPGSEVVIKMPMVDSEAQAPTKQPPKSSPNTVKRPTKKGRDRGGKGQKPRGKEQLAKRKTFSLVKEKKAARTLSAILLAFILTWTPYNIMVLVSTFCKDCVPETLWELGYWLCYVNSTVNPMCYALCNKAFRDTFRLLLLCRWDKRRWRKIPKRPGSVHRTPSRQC
# How it was run: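 Intracellular calcium flux, recorded with Fluo-4 in a kinetic plate reader, served as signal; the response to carbachol at EC80 (100 nM final) was taken as maximal over minimal fluorescence after a 10 min compound pre-incubation in rat M1-CHO cells.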
# [15] = biological target: Pyruvate kinase (Leishmania mexicana) (UniProt Q27686); assay: qHTS Validation Assay for Inhibitors of Leishmania Mexicana Pyruvate Kinase (AID 945)
# Pyruvate kinase (Leishmania mexicana), sequence (Q27686 2-499 E452W): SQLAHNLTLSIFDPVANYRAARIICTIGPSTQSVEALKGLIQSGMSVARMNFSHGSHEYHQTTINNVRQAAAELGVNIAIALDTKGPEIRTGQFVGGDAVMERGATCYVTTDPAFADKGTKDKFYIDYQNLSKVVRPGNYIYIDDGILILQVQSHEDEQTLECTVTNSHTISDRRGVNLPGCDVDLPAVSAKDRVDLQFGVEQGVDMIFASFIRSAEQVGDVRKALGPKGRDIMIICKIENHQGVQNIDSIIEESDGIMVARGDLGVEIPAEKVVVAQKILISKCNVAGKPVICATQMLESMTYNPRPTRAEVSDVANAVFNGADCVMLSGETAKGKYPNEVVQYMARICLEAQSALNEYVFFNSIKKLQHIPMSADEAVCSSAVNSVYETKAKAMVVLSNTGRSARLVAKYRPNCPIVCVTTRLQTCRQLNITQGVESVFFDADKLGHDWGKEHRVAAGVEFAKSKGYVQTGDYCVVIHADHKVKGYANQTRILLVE
# How it was run: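 Substrate mix (0.5 mM PEP, 0.1 mM ADP, 7 mM MgCl2, 50 mM KCl, pH 7.2 imidazole) received compound by pin tool, then 0.2 nM LmPYK E451W. After 1 h at room temperature, PKLight was added and luminescence measured.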
# [16] = biological target: Pyruvate kinase PKM (Homo sapiens) (UniProt P14618); assay: qHTS Assay for Activators of Human Muscle Pyruvate Kinase (AID 954; active = well fitted curve in the direction sought with a large enough effect, not every such curve was filed as active)
# How it was run: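 Luminescence from a luciferase ATP-detection/stop reagent reported PKM2 activity. Reactions contained 0.1 nM purified human enzyme, 0.5 mM PEP, 0.1 mM ADP and 7 mM MgCl2 at pH 7.2, run 1 h at RT.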
# [17] = biological target: Alpha-galactosidase A (Homo sapiens) (UniProt P06280); assay: Counterscreen for Glucocerebrosidase Inhibitors: qHTS Assay for Human alpha-Galactosidase at pH 4.5 (AID 992)
# Alpha-galactosidase A (Homo sapiens), sequence (P06280 whole entry, looked up): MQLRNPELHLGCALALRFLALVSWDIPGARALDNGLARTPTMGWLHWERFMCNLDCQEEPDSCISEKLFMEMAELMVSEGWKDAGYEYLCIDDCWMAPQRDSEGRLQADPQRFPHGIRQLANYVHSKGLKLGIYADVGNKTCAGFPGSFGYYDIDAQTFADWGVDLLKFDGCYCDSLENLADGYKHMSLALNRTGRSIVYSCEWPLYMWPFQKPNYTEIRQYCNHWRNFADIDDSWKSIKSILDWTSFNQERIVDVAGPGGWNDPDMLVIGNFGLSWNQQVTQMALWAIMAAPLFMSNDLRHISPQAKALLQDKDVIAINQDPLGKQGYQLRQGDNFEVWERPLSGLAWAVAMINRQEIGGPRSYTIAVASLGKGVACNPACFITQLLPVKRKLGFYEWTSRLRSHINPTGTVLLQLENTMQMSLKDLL
# How it was run: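 Enzyme at 2 nM final was combined with compound (0.7 nM to 77 uM) and 80 uM 4-methylumbelliferyl alpha-D-galactopyranoside in 50 mM citric acid, 0.005% Tween-20, pH 4.5. After 20 min at room temperature, fluorescence was read (Ex 365/Em 440 nm); AC50 came from Hill fits.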
# [18] = biological target: alpha-glucosidase (Oryza sativa, rice) (UniProt Q653V4); assay: Counterscreen for Glucocerebrosidase Inhibitors: qHTS Assay for Rice alpha-Glucosidase at pH 5.0 (AID 997)
# How it was run: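 Rice alpha-glucosidase (4 nM final) with 400 uM 4-methylumbelliferyl-alpha-D-glucopyranoside in citrate buffer pH 5.0, 20 min at room temperature, stopped at pH 10; fluorescence 365/440 nm, compounds 0.7 nM–77 uM, AC50 from Hill fits.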
smiles,measurement,setting,value
CCCCN1CCC(COC(=O)c2cc(Cl)c(N)c3c2OCCO3)CC1,"activity change, negative = inhibition",[1],-2.87% [at 38 µM]
same,Potency,[2],12.6 µM (active)
same,outcome,[3],inactive
same,Potency,[4],> 46 µM
same,Potency,[5],> 46 µM
same,Potency,[6],inactive
same,Potency,[7],inactive
same,Potency,[8],inactive
same,Potency,[9],inactive
same,outcome,[10],inactive
same,Potency,[11],1.26 µM (active)
same,activation,[12],7.22%
same,outcome,[13],inactive
same,Potency,[14],5.62 µM (active)
same,outcome,[15],inactive
same,outcome,[16],inactive
same,outcome,[17],inactive
same,outcome,[18],inactive
